PubChem BioAssay AID1903 (Southern Research Specialized Biocontainment Screening …, 2009)
In all, about 310,000 compounds went through this assay and about 1,200 (0.39%) were called active. The list is a sample of the results. Potency and affinity values are given separately. A number with no mark means an inactive call. The rule behind the calls is not given here.

molecular target: Large T antigen (Simian virus 40) (UniProt P03070); assay: TAg ATPase/helicase activity blockers – biochemical (AID 1903); settings: SV40 large T antigen ATPase/helicase inhibition assay; at 20 µM; active compounds read high
Sequence (P03070 whole entry, looked up): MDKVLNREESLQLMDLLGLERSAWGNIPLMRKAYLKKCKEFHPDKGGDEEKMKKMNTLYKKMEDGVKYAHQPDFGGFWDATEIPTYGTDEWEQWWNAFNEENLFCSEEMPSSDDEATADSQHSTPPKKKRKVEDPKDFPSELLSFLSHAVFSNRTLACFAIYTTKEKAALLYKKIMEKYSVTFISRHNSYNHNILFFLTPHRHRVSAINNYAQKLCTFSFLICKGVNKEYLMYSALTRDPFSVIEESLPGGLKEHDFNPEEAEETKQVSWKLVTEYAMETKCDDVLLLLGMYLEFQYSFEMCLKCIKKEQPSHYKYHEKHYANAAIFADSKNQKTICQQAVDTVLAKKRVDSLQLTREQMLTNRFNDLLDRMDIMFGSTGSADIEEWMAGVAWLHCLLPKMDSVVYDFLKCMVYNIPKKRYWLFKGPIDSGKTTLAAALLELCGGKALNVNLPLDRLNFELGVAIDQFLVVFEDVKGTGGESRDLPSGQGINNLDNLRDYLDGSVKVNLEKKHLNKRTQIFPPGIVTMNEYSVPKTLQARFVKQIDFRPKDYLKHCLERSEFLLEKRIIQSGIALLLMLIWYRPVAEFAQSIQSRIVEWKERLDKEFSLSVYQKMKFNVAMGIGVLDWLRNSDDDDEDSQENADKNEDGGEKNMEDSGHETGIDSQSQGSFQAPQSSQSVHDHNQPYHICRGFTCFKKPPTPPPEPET

Row | SMILES | inhibition [%]
1 | Cc1ccc(CNC(=O)c2nn(C)c(C)c2[N+](=O)[O-])cc1 | 10.1
2 | O=S(=O)(NCC1CCCN(Cc2ccccc2O)C1)c1cccc2cccnc12 (stereo not given) | 21.3
3 | S=C(NCCSCc1c(Cl)cccc1Cl)Nc1ccccc1 | 3.66
4 | O=C(NC(NC1CCS(=O)(=O)C1)C(Cl)(Cl)Cl)c1cccc(Cl)c1 (stereo not given) | 26
5 | c1cc(CNc2ccc3c(c2)OCO3)ccn1 | 25.9
6 | S=C(NCc1cccnc1)Nc1ccc2c(c1)OCO2 | 9.73
7 | CCN(CC)c1ccc(NC(=O)COC(=O)/C=C/c2nc3ccccc3s2)cc1 | 37.1
8 | O=C(COC(=O)c1ccc2ccccc2n1)NCc1ccccc1 | 6.87
9 | O=C(COC(=O)COc1ccccc1[N+](=O)[O-])Nc1cccc(Br)c1 | -10.5
10 | O=C(COC(=O)c1cccs1)Nc1ccccc1 | -1.96
11 | CCN(c1ccc(NC(=O)COC(=O)c2cccs2)cc1)C(C)C | 25.9
12 | COc1cccc(NC(=O)COC(=O)COc2ccccc2[N+](=O)[O-])c1 | 7.61
13 | CCCCCSc1nnc2c(n1)OC(C)N(C(C)=O)c1ccccc1-2 (stereo not given) | 5.71
14 | N#Cc1nc(COc2ccccc2Cl)oc1NCc1ccco1 | 15.3
15 | Cc1cc(C)nc(SCCC(=O)Nc2ccccc2)n1 | -11.3
16 | COc1cccc2cc(C(=O)NNC(=O)c3ccc(Br)cc3)c(=O)oc12 | -2.17
17 | COc1ccc(/C=C/C(=O)Nc2cc(S(=O)(=O)N3CCCCC3)ccc2N2CCCCC2)cc1OC | -6.48
18 | CC/C(=C\C(=O)c1ccncc1)Nc1ccc(Br)cc1 | 14.6
19 | O=C(COc1ccccc1C(=O)N/N=C\c1ccc(O)c(O)c1)N/N=C/c1ccc(O)c(O)c1 | 2.12
20 | C=C1CC(C(=O)N/N=C/c2ccccc2)C1 | 5.07
21 | Cc1nonc1C(=O)N/N=C/c1ccccc1 | -0.19
22 | Cc1nonc1C(=O)N/N=C/c1cccc(O)c1 | 8.34

Row | SMILES | inhibition [%]
23 | COc1ccc2c(c1)c(C(=O)N/N=C/c1cccc(O)c1)c(C)n2C | 14.4
24 | CC(C)(C)c1ccc(/C=N/NC(=O)C2CCCC2)cc1 | 13.3
25 | COc1ccc2c(c1)c(C(=O)N/N=C/c1ccc(OC)c(OC)c1)c(C)n2C | 13.7
26 | O=C(N/N=C/c1cccc(O)c1)N/N=C/c1cccc(O)c1 | 18.6
27 | Cc1ccc2[nH]c(=O)c(CN(CC3CCCO3)S(=O)(=O)c3c(C)ccc4nsnc34)cc2c1 (stereo not given) | -0.695
28 | CC(C)CC(CO)N1CCN(C(=O)c2ccccc2)CCC1=O (stereo not given) | 16.2
29 | CSc1ncc(Cl)c(C(=O)Nc2ccccc2[N+](=O)[O-])n1 | 30.7
30 | O=C1CC2(CCN(C(=O)c3cccc([N+](=O)[O-])c3)CC2)Oc2ccccc21 | 22.7
31 | COCc1ccc(C(=O)N2CCCC(Nc3ccc(C(C)C)cc3)C2)o1 (stereo not given) | 23.2
32 | CCCC(c1nnnn1Cc1ccco1)N1CCN(c2ccccc2)CC1 (stereo not given) | 24
33 | Cc1cc(Br)ccc1NC(=O)CN1C(=S)NC(C)(C)CC1C (stereo not given) | 5.62
34 | CN1C(=O)c2ccc(C(=O)NCc3ccc4c(c3)OCO4)cc2C1=O | 4.66
35 | O=C(N/N=C/c1ccc2c(c1)OCO2)C1CC1 | -8.98
36 | Oc1ccc(/C=N/N(c2ccccc2)c2ccccc2)cc1O | 20.4
37 | O=C(/C(=N/N=C/c1ccc(O)c(O)c1)c1ccccc1)c1ccccc1 | 32.3
38 | O=C(N/N=C/c1ccsc1)C1CC1 | 14.3
39 | Cc1cccc(OCc2nnc(SCC(=O)Nc3ncc(C)s3)o2)c1 | 3.87
40 | O=C1Nc2ccccc2/C1=N\N1CCOCC1 | 27.9
41 | O=C1Nc2ccccc2C1=Nc1ccc(Br)cc1 | 4.56
42 | COc1ccccc1NCCC(=O)O | 26.5
43 | O=C(O)CCCCCNS(=O)(=O)c1cccc2c1C(=O)c1ccccc1C2=O | 27
44 | O=C(NCC(c1ccc(F)cc1)N1CCOCC1)c1cccnc1Sc1ccc(Cl)cc1 (stereo not given) | 11.1

Row | SMILES | inhibition [%]
45 | Nc1n[nH]c(=S)n1-c1ccc(Cl)cc1 | 5.6
46 | CCCn1cnc2cc(NCc3ccccc3O)ccc21 | 33.9
47 | CCn1cnc2cc(NCc3ccccc3Cl)ccc21 | 21.6
48 | COc1ccccc1-n1cnc2cc(NCc3ccccc3O)ccc21 | 33.3
49 | CCCn1cnc2cc(NCc3cccc(OC)c3)ccc21 | 36.7
50 | CCCCN(C(=O)CCCSc1nc2ccccc2[nH]1)c1c(N)n(Cc2ccccc2)c(=O)[nH]c1=O | 3.22
51 | Cc1cccc(N/N=C(\C#N)S(=O)(=O)C(C)(C)C)c1 | 8.77
52 | O=C(O)CCCNC(=O)Cc1ccccc1 | 2.55
53 | O=C(Cc1cccs1)NNC(=O)c1ccc(F)cc1 | 8.96
54 | Cc1cc(Nc2ccccc2Cl)c2ccccc2n1 | 8.12
55 | C=CCOc1c(CNc2cccc(C(=O)O)c2)cccc1OC | 9.77
56 | C=CCOc1ccccc1CNc1cccc(F)c1 | -2.23
57 | COc1cccc(CNc2ccc3[nH]c(=O)[nH]c3c2)c1OCc1ccccc1Cl | 37
58 | C=CCOc1c(CNc2ccc(C(=O)O)cc2)cccc1OC | 9.8
59 | COc1cccc(CNc2ccc(C(=O)O)cc2)c1OCc1ccccc1 | 7.38
60 | C=CCOc1ccccc1CNc1ccc2c(c1)OCCO2 | 25.8
61 | COc1ccc2nc(NC(=O)C3CCN(C(=O)c4ccco4)CC3)sc2c1 | -5.44
62 | Cc1ccc(NC(=O)c2ccc(F)cc2)cc1S(=O)(=O)N1CCCCCC1 | 7.24
63 | COCCn1c(=O)[nH]c2cc(C(=O)Nc3ccc(OC)c(Cl)c3)ccc2c1=O | 4.08
64 | O=C(O)c1ccccc1N/N=C/c1c(Sc2nnnn2-c2ccccc2)nc2ccccn2c1=O | 13.1
65 | O=c1c(/C=N/Nc2ccccc2)c(Sc2nnnn2-c2ccccc2)nc2ccccn12 | 0.84
